# Sampled rows, rich in hits. Any-hit rate of the full collection: about 6.3%.
# TIM10 inh: inhibits growth of TIM10 yeast strain; S. cerevisiae TIM10 strain growth, BacTiter-Glo luminescence, 24 h; inhibition, % at 10 µM; actives 1.4% (n = 330,000);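 active means inhibition of 40% or more at the single tested concentration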;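 further: wild-type TIM10 isogenic control strain grown at permissive 25 °C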
# tim10-1 inh: growth inhibitors of tim10-1 mutant yeast | actives 2.2% (n = 330,000) | S. cerevisiae tim10-1 ts strain growth, BacTiter-Glo, 24 h | inhibition, % at 20 µM;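 active means inhibition of at least 40%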;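 further: mutant grown at 25 °C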
# tim23-1 inh: growth inhibitors of tim23-1 mutant yeast. S. cerevisiae tim23-1 growth, BacTiter-Glo luminescence, 24 h. inhibition, % at 20 µM. actives 1.3% (n = 330,000). AID 463212;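 active means growth inhibition of the mutant yeast at or above 50%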;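 further: temperature-sensitive mutant grown at 25 °C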
# Mdm2-MdmX inh: human Mdm2/MdmX binding inhibition; SaOS-2 split-luciferase Mdm2/MdmX complementation, luminescence; O15151+Q00987; inhibition, % at 8 µM; actives 3% (n = 330,000); AID 485346;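 active means inhibition of at least 50% at 8 µM in the primary screen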
# MPTP block: blocks calcium-induced mitochondrial swelling; isolated mouse mitochondria, Ca2+ swelling absorbance, 30 min; actives 1.4% (n = 360,000); inhibition, % at 10 µM;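 active means inhibition of 50% or more, scaled per plate between neutral and stimulator controls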
# tim10-1 confirm: tim10-1 yeast growth inhibition, confirmed | shares compounds with tim10-1 inh | S. cerevisiae tim10-1 ts strain growth, BacTiter-Glo, 24 h | inhibition, % at 20 µM | actives 56% (n = 7,400) | AID 463213;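 active means inhibition of yeast growth at or above a set limit in either of two repeat tests at 20 µM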;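 further: tim10-1 mutant grown at permissive 25 °C to find synthetic lethal compounds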
# TIM10 conf: TIM10 yeast growth inhibition, confirmed. shares compounds with TIM10 inh. S. cerevisiae tim10 strain growth, BacTiter-Glo luminescence, 24 h. inhibition, % at 10 µM. actives 63% (n = 4,600);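 active means inhibition of yeast growth at or above a set limit in either of two replicates at 10 µM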; further: this counterscreen used the strain with wild-type TIM10
# Numbers stand for hits; . = inactive; / = no result shown.
SMILES,TIM10 inh,tim10-1 inh,tim23-1 inh,Mdm2-MdmX inh,MPTP block,tim10-1 confirm,TIM10 conf
CCOC(=O)CSCC(=O)N1N=C(c2cccs2)CC1c1ccc(F)cc1 (stereo unspecified),40.8,46.5,.,.,.,33.8,.
CCOC(=O)C1CCN(C(=O)c2ccc(OCC(=O)Nc3cccc(C(F)(F)F)c3)c(OC)c2)CC1,59.0,54.7,.,.,.,65.8,62.6
O=C(/C=C/c1ccccc1O)c1ccccc1,/,/,/,/,.,/,/
O=C(/C=C/c1c[nH]c2ccccc12)c1ccccc1,53,45,.,.,.,37,.
Cc1ccc(S(=O)(=O)NC(C)C(=O)OCC(=O)Nc2sccc2C(N)=O)cc1 (stereo unspecified),/,/,/,/,.,/,/
O=C(C1CCC1)N1CCc2cc(S(=O)(=O)N3CCN(c4ccccn4)CC3)ccc21,55.5,69.4,.,.,.,69.3,.
CC1(C(=O)NS(=O)(=O)c2cccc(C#N)c2)CCN1C(=O)Cc1ccc(Cl)cc1Cl (stereo unspecified),/,/,/,/,.,/,/
COc1cccc(/C=N/Nc2ncnc3scc(-c4ccccc4)c23)c1OC,40.2,46.1,.,.,.,42.9,31.3
CCOC(=O)Cc1csc(NC(=S)NC(=O)c2ccccc2)n1,51,47,.,.,.,.,35
CC(C)c1nc2oc3c(NCC4CCCO4)ncnc3c2c2c1CCC2 (stereo unspecified),45,46,.,.,.,.,.
Cn1c(SCCOc2ccccc2Cl)nnc1-c1cccs1,51.2,50.8,.,.,.,39.9,51.4
Cc1ccc(-n2cc(CNCCn3nc(C)cc3C)c(-c3ccc(F)cc3)n2)cc1,.,.,.,.,.,/,/
Cc1nn(-c2ccc(F)cc2)c2nc(N)c(C#N)c(-c3cccs3)c12,.,.,.,.,.,/,/
Cc1cc(C)n(-c2nc(-n3nc(C)cc3C)c3c4c(sc3n2)COC(C)(C)C4)n1,40.6,49.7,.,.,/,33.6,.
COc1ccc2c(c1)S/C(=C\C(=O)c1ccncc1)N2C,82,54,.,.,.,73,85
S=C(NCCCNC(=S)Nc1ccccc1)Nc1ccccc1,.,.,.,.,.,/,/
CNC(=O)C[C@H]1C(=O)N(c2ccc(OC)cc2)C[C@@H]1CSC,/,/,/,/,.,/,/
Cc1c(C(=O)N(C)CCOc2ccccc2)oc2c(Cl)cccc12,.,.,.,.,.,/,/
CC1(C)CC(/C=C/c2ccccc2)=Nc2ccccc2N1,67,49,.,.,.,54,58
COc1cc(C2=NOC(C(=O)N3CCN(c4ccc(F)cc4)CC3)C2)cc(OC)c1OC (stereo unspecified),46,41,.,.,.,40,40
CCN1CCCC(OC(=O)c2cc(-c3ccccc3Cl)nc3ccccc23)C1 (stereo unspecified),49,48,.,.,.,33,37
O=C(Oc1ccc(C(=S)N2CCOCC2)cc1)c1ccccc1F,.,.,.,.,.,/,/
O=C(c1cccc(S(=O)(=O)N2CCOCC2)c1)N1CCN(c2ncccn2)CC1,/,/,/,/,.,/,/
COc1ccc2c(C(F)(F)F)cc(=O)oc2c1C,.,.,.,.,.,/,/
O=C(NN=Cc1cccc(O)c1O)c1ccccc1,/,/,/,/,.,/,/
SMILES,TIM10 inh,tim10-1 inh,tim23-1 inh,Mdm2-MdmX inh,MPTP block,tim10-1 confirm,TIM10 conf
CCCNC(=O)C1(C)CCCN(CCC(=O)c2ccccc2)C1 (stereo unspecified),/,/,/,/,.,/,/
CC(OC(=O)Cn1cnc2c1c(=O)n(C)c(=O)n2C)C(=O)c1ccccc1 (stereo unspecified),.,.,.,.,.,/,/
O=C(CNC(=O)C1COc2ccccc2O1)N/N=C/c1ccc([N+](=O)[O-])cc1 (stereo unspecified),.,.,.,.,.,/,/
CCOC(=O)N1CCN(S(=O)(=O)c2ccc3c(c2)CCN3C(=O)C2CCC2)CC1,46.9,56.5,.,.,.,53.3,.
O=C1/C(=C/c2ccncc2)CCc2ccccc21,45.1,50.1,.,.,.,56.2,55.3
O=C1NN=C(c2ccccc2)CC1c1ccc(Cl)cc1Cl (stereo unspecified),42,50,.,.,.,38,57
CC1CN(S(=O)(=O)c2ccc(C(=O)N(CCCN(C)C)c3nc4cc5c(cc4s3)OCCO5)cc2)CC(C)O1 (stereo unspecified),44.0,54.0,.,.,.,51.8,45.2
O=C(O)c1cocc1C(=O)O,/,/,/,/,.,/,/
COc1cc(/C=C2/C(C)=C(C#N)c3nc(N)c(C#N)c(C)c32)ccc1OCC(=O)O,41.7,40.9,.,.,/,.,32.2
Cc1cccc(OCC(=O)Nc2ccc(S(=O)(=O)N3CCCC3)cc2)c1,44.8,43.5,.,.,.,36.7,46.9
Cc1ccc(O)c(-c2cc(-c3cccc(F)c3)n[nH]2)c1,43.0,53.2,.,.,.,34.1,.
CC1(C)CC2CC(C)(CN2C(=S)NC(=O)c2ccccc2Cl)C1 (stereo unspecified),41.6,40.7,.,.,.,31.6,.
Cc1ccccc1/C(N)=N/OC(=O)N1c2ccccc2Sc2ccccc21,73.7,72.4,.,.,.,69.3,81.3
O=C(NC(=S)Nc1cccc([N+](=O)[O-])c1)C1CCCC1,46.9,54.1,.,.,.,44.8,51.5
NC(=S)Nc1cccc2cc3ccccc3cc12,40,40,.,.,.,.,32
NS(=O)(=O)c1ccc(CCNC(=O)COC(=O)Cc2ccc(Cl)cc2)cc1,/,/,/,/,.,/,/
COc1cc(Cn2c3ccc(NC(=O)CC(C)C(F)(F)F)cc3c(=O)n2C)ccc1F (stereo unspecified),/,/,/,/,.,/,/
CCOC(=O)c1ccc(NS(=O)(=O)c2ccc(SC)cc2)cc1,40.3,40.8,.,.,.,38.3,.
Cc1cc(C)cc(C(=O)NC(=S)Nc2ccc3c(c2)OCCO3)c1,.,.,.,.,.,/,/
COc1cc2c(cc1NC(=O)c1ccncc1)oc1ccccc12,42,46,.,.,.,.,47
Cc1ccc2c(c1)c1n[nH]c(=S)nc1n2CCc1ccccc1,41,46,.,.,.,.,38
COc1ccccc1N1CCN(S(=O)(=O)CCNC(=O)C(C)Oc2ccccc2)CC1 (stereo unspecified),/,/,/,/,.,/,/
O=C(/C=C/c1cccc(OCc2ccccc2)c1)c1cccnc1,65,57,.,.,.,50,52
CCCCN(CC)CCNC(=O)c1cc2c(C)nc3ccccc3c2o1,.,.,.,.,.,/,/
CC(C)NC(=O)c1cc2cc(Br)ccc2oc1=O,.,.,.,.,.,/,/
O=C(NC12CC3CC(CC(C3)C1)C2)c1ccccc1O,49.0,50.4,.,.,.,50.8,48.0
COc1ccc(N2CCN(C(=O)c3ccc(Br)cc3)CC2)c([N+](=O)[O-])c1,52.6,54.2,.,.,.,47.9,63.2
FC(F)(F)c1ccccc1Cc1c(-c2ccccc2)nc2ccc(Br)cn12,/,/,/,/,.,/,/
O=C(Nc1ccc(Cl)cc1Cl)c1cccc(N2C(=O)C=CC2=O)c1,95,59,.,.,.,96,100

# Screens: PubChem, Sanford-Burnham Center for Chemical Genomics
